From PubChem
Pf Dd2 inh: P. falciparum Dd2 growth inhibition; activity change, % at 10 µM; SYBR Green, 72 h; hits give low values; 94,000 compounds, 2.3% hits; AID 1159554; in the data active means activity change below about -80%; inconclusive means no clear call, values can overlap the other calls
T cruzi growth: inhibitors of T. cruzi proliferation; AID 624255; 77,000 compounds, 5.9% hits; inhibition, % at 8.34 µM; T. cruzi beta-gal in NIH3T3, GalScreen luminescence, 90 h;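 active means mean inhibition above about 93%, with at least 55% of replicates each passing it, limit read from the data, passing the limit was not always enough; inconclusive means only one of those two conditions holds; inactive means neither condition holds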
C diff growth: blocks growth of Clostridium difficile. 86,000 compounds, 0.25% hits. growth activity, negative = inhibition, % at 16 µg/mL (by protocol). Clostridium difficile clinical isolate growth, OD600, 24 h; hits give low values;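 active means mean growth activity at or below -80% and every replicate also at or below -80%; inconclusive means mean at or below -80% but some replicate above -80%; inactive means mean growth activity above -80%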;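 further: 0% = DMSO wells and -100% = levofloxacin 16 µg/mL wells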
* = called active by the depositor. Sampled rows, rich in hits. Any-hit rate of the full collection: about 6.7%.

For C[C@@H]1CN([C@H](C)CO)C(=O)c2ccccc2-c2ccccc2CO[C@H]1CN(C)C(=O)Nc1cccc(Cl)c1Cl the results were Pf Dd2 inh -93.7* and C diff growth -6.7.
`C[C@H](CO)N1C[C@H](C)[C@H](CN(C)C)Oc2cc(-c3cccnc3)ccc2S1(=O)=O` gave Pf Dd2 inh 34.9, T cruzi growth 6.5 and C diff growth 1.7.
`Cc1noc(C)c1S(=O)(=O)N(C)C[C@H]1Oc2ccc(NC(=O)CCCN(C)C)cc2C(=O)N([C@H](C)CO)C[C@H]1C` gave Pf Dd2 inh 14.7, T cruzi growth 8.9 and C diff growth -0.8.
For COc1ccc2c3c([nH]c2c1)[C@H](CO)N(C(=O)C1CCC1)CC31CN(S(C)(=O)=O)C1 the results were Pf Dd2 inh -24.7 and C diff growth 0.4.
`C[C@@H]1CN([C@H](C)CO)C(=O)c2c(c3ccccc3n2C)-c2ccccc2CO[C@@H]1CN(C)C(=O)N[C@H](C)c1ccccc1` gave Pf Dd2 inh -29.5, T cruzi growth 23.9 and C diff growth -5.4.
For C[C@@H]1CN([C@@H](C)CO)C(=O)c2c(c3ccccc3n2C)-c2ccccc2CO[C@H]1CN(C)C(=O)Cc1ccccc1 the results were Pf Dd2 inh -86.3*, T cruzi growth 19.9 and C diff growth -6.5.
`C[C@@H]1CN([C@@H](C)CO)C(=O)Cc2cc(NC(=O)Nc3ccc(C(F)(F)F)cc3)ccc2O[C@@H]1CN(C)Cc1ccc(C(=O)Nc2ccccc2N)cc1` gave Pf Dd2 inh -4.4, T cruzi growth 76.2 and C diff growth 4.6.
C[C@H](CO)N1C[C@H](C)[C@H](CN(C)Cc2ccc(C(F)(F)F)cc2)OCCCC[C@H](C)Oc2ccc(NC(=O)CCCN(C)C)cc2C1=O was read as Pf Dd2 inh -86.2*, T cruzi growth 76.0 and C diff growth 11.8.
`CO[C@H]1CN(C)C(=O)c2ccc(NC(=O)c3ccc(F)cc3)cc2OC[C@H](C)N(C(=O)c2ccc(F)cc2)C[C@@H]1C` gave Pf Dd2 inh -27.7 and T cruzi growth 20.2.
For CN(C)C(=O)C[C@@H]1CC[C@@H]2[C@H](COC[C@@H](O)CN2C(=O)C2CC2)O1 the results were Pf Dd2 inh 1.3, T cruzi growth 22.7 and C diff growth -4.3.
`COc1ccc2c3c([nH]c2c1)[C@@H](CO)N(Cc1cc(F)ccc1F)CC31CN(C(=O)CN(C)C)C1` gave Pf Dd2 inh -87.1* and C diff growth -10.8.
For C[C@H](CO)N1C[C@H](C)[C@@H](CN(C)Cc2ccc(C(=O)Nc3ccccc3N)cc2)Oc2c(NC(=O)Nc3ccc(F)cc3)cccc2C1=O the results were Pf Dd2 inh -84.6* and C diff growth -3.7.
COc1ccc2c3c([nH]c2c1)[C@H](CO)N(C(=O)Nc1cccc(F)c1)CC31CCN(S(=O)(=O)c2cccc(C)c2)CC1 was read as Pf Dd2 inh -81.7* and C diff growth -11.3.
Screening CCNC(=O)C[C@@H]1CC[C@@H]2[C@H](COc3ccc(NC(=O)Nc4ccccc4C)cc3C(=O)N2C)O1 returned Pf Dd2 inh -12.9, T cruzi growth -1.2 and C diff growth -15.5.
`C/C=C/c1ccc2c(c1)O[C@H](CN(C)C(=O)Nc1ccc(F)cc1)[C@@H](C)CN([C@@H](C)CO)S2(=O)=O` gave Pf Dd2 inh -7.4, T cruzi growth 6.6 and C diff growth 6.0.
`C[C@H]1CN([C@@H](C)CO)S(=O)(=O)c2ccc(C#Cc3ccncc3)cc2O[C@@H]1CN(C)C(=O)C1CC1` gave Pf Dd2 inh -30.9 and T cruzi growth 66.0.
`COc1ccccc1C#Cc1ccc([C@H]2[C@@H](CO)N3CCCCN(C(=O)C4CCC4)C[C@H]23)cc1` gave Pf Dd2 inh -39.6, T cruzi growth 92.0 and C diff growth -1.2.
For C[C@H](CO)N1C[C@H](C)[C@H](CN(C)C(=O)C2CCCCC2)OCCCC[C@H](C)Oc2ccc(NC(=O)Nc3ccc(C(F)(F)F)cc3)cc2C1=O the results were Pf Dd2 inh -23.5, T cruzi growth 99.9 and C diff growth -1.2.
`CCCN1[C@@H]2Cn3c(ccc(-c4cccc(OC)c4)c3=O)[C@H]1[C@@H](C(=O)NCC)[C@@H]2CO` gave T cruzi growth -3.7 and C diff growth 1.3.
`C[C@@H]1CCCCO[C@H](CN(C)C(=O)Nc2ccc(C(F)(F)F)cc2)[C@H](C)CN([C@H](C)CO)C(=O)c2cc(NS(=O)(=O)c3cn(C)cn3)ccc2O1` gave Pf Dd2 inh -38.1, T cruzi growth 48.6 and C diff growth 20.4.
`O=C1CNC[C@H]2[C@@H](c3ccc(C#CC4CCCC4)cc3)[C@@H](CO)N12` gave Pf Dd2 inh -28.8 and C diff growth -6.4.
CO[C@@H]1CN(C)C(=O)c2ccc(NC(=O)c3nc4ccccc4s3)cc2OC[C@@H](C)N(Cc2cncnc2)C[C@H]1C was read as Pf Dd2 inh -65.9.
O=C(N[C@H]1CC[C@@H](CCNS(=O)(=O)Cc2ccccc2)O[C@@H]1CO)c1ccccc1F was read as Pf Dd2 inh -12.8 and T cruzi growth -13.7.
Cc1ccc(S(=O)(=O)Nc2ccc3c(c2)C(=O)N([C@@H](C)CO)C[C@H](C)[C@@H](CN(C)Cc2ccc(C(=O)Nc4ccccc4N)cc2)OCCCC[C@@H](C)O3)cc1 was read as Pf Dd2 inh -92.0* and C diff growth 28.6.
`CC(C)NC(=O)N(C)C[C@@H]1Oc2cc(C#Cc3ccccn3)ccc2S(=O)(=O)N([C@H](C)CO)C[C@@H]1C` gave Pf Dd2 inh -40.9, T cruzi growth 4.6 and C diff growth -1.0.
`CO[C@@H](CN(C)C(=O)Nc1ccc(F)cc1)[C@@H](C)CN(Cc1ccccc1Cl)[C@@H](C)CO` gave Pf Dd2 inh -29.1 and T cruzi growth -13.6.
`C[C@@H]1CCCCO[C@H](CN(C)S(=O)(=O)c2cccs2)[C@H](C)CN([C@H](C)CO)C(=O)c2cc(NS(=O)(=O)c3ccccc3)ccc2O1` gave Pf Dd2 inh -82.8*, T cruzi growth 89.4 and C diff growth -12.4.
`C[C@@H]1CN([C@H](C)CO)C(=O)Cc2cc(NS(=O)(=O)c3cccs3)ccc2O[C@H]1CN(C)S(=O)(=O)c1cccs1` gave Pf Dd2 inh 5.1 and T cruzi growth 23.1.
`COc1cccc(C#Cc2cnc3c(c2)C(=O)N([C@@H](C)CO)C[C@@H](C)[C@H](CN(C)C(=O)C2CCC2)O3)c1` gave Pf Dd2 inh -65.2, T cruzi growth 51.0 and C diff growth -0.6.
For CO[C@H]1CN(C)C(=O)c2ccc(NC(=O)c3ccc4c(c3)OCO4)cc2OC[C@@H](C)N(CCC(F)(F)F)C[C@@H]1C the results were Pf Dd2 inh -45.7 and T cruzi growth 51.3.
